Shown are actives, neighbours in structure and some others; about 2.4% of the full set was active somewhere.
eIF4H inh – inhibitors of RNA binding by human eIF4H | eIF4H fluorescence polarization binding assay | inhibition, % at 35 µM | hit rate 0.94% among 290,000 | AID 2012;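 note: calls also rest on retests at 20 µM and on dose response follow-up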
PERK inhibitor – blocks human PERK kinase; Q9NZJ5; CHO PERK-DD fusion, SEAP luminescence translation reporter; inhibition, % at 5.6 µM; hit rate 0.17% among 220,000; AID 1416;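 active = inhibition above the mean inhibition of all tested compounds plus 3 SD, set separately per screening campaign, cut at about 2.9% in these data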;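 note: PERK kinase domain activated by AP20187 dimerizer at 100 nM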
PfM18AAP inh – blocks P. falciparum M18 aspartyl aminopeptidase. recombinant PfM18AAP, H-Glu-NHMec fluorogenic cleavage. inhibition, % at 7.35 µM. hit rate 1.2% among 290,000;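 active = inhibition above the campaign mean inhibition over all tested compounds plus 3 SD, cut at about 28% in these data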
eIF4E 4G PPI – inhibitors of eIF4E and eIF4G interaction in translation initiation; TR-FRET eIF4E-eIF4GI(517-606) binding, 2 h; inhibition, % at 21.7 µM; hit rate 0.37% among 220,000;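 active = inhibition above about 30%, limit read from the data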
Target sequence (P63073 whole entry, looked up): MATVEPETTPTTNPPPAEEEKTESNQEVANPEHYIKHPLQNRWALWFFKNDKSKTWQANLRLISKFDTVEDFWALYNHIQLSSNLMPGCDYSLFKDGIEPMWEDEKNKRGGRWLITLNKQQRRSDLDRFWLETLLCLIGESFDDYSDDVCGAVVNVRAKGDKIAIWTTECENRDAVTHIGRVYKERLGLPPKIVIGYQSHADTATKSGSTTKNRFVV
Target sequence (Q04637 whole entry, looked up): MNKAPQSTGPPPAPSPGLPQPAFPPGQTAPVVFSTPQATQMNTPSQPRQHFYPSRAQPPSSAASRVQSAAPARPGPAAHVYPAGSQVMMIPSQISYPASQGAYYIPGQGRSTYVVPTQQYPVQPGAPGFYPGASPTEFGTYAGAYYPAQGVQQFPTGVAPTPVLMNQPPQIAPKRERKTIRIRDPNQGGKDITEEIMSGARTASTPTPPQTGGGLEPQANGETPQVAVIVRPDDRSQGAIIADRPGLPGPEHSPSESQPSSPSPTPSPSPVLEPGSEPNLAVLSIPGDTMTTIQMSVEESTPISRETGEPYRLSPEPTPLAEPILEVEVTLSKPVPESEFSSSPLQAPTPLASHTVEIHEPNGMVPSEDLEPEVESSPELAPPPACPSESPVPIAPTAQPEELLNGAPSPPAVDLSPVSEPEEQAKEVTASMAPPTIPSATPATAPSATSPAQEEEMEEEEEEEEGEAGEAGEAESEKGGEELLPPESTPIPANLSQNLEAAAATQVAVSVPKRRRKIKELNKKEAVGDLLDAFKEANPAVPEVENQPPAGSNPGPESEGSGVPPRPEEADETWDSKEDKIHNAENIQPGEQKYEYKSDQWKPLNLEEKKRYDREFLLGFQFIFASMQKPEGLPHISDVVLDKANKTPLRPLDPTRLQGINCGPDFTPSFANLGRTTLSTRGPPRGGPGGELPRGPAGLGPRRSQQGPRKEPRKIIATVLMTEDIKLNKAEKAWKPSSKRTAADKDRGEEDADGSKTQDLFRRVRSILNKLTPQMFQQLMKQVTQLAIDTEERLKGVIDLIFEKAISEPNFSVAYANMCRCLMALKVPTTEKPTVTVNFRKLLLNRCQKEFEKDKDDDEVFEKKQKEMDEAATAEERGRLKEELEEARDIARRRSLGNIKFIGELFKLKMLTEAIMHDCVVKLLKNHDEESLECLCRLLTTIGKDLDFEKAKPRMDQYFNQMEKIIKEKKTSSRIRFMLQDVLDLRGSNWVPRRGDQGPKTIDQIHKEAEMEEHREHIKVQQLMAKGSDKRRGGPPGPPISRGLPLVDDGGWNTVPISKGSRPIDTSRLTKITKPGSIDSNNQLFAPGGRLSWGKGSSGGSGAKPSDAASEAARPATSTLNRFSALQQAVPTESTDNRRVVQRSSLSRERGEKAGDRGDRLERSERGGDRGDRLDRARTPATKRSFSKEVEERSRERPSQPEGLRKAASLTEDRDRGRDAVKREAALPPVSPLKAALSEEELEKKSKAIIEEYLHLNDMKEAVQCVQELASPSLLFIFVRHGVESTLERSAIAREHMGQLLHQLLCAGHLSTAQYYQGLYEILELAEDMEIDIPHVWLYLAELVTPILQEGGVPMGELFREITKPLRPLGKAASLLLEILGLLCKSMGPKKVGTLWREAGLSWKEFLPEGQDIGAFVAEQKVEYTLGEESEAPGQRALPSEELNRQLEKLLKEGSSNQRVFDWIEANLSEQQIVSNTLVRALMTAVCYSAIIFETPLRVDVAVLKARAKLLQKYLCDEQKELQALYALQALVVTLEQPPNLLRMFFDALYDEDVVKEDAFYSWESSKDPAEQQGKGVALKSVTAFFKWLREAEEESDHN
PABP1 MLLE inh – blocks PAM2 peptide binding to the PABP1 MLLE domain. inhibition, % at 20 µM. hit rate 0.36% among 360,000. GST-MLLE / FITC-PAM2 fluorescence polarization. AID 588489. P11940; in the data active = inhibition above about 35%, passing the limit was not always enough
PABP FP inh – PABP-poly(A) binding inhibition; P11940; hit rate 1% among 290,000; inhibition, % at 35 µM; PABP-poly(A) RNA binding, fluorescence polarization;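 note: calls also rest on retests at 20 µM and on dose response follow-up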
Of the large screens only hits and unclear results are named; the others gave an inactive call; ! = repeats disagree; [ ] = remark or other dose. Unless noted, the rule behind the calls is not given here.

O=C(N/C(=C/c1ccco1)C(=O)N1CCCCCC1)c1cccs1	PABP FP inh 44.7
Fc1cccc(Cl)c1C1Nc2cccc3cccc(c23)N1	eIF4H inh 95.6, PABP FP inh 87.1 (no result: PERK inhibitor, eIF4E 4G PPI)
O=C(/C=C/c1ccc(O)c(O)c1)O[C@H](Cc1ccc(O)c(O)c1)C(=O)O	eIF4H inh 98.2, PABP FP inh 81.8 (no result: PERK inhibitor, PfM18AAP inh, PABP1 MLLE inh)
Cc1ccc(N/N=C2/CCCNC2=O)cc1	none
COCCn1c(=N)c(C(=O)NCc2ccco2)cc2c(=O)n3ccccc3nc21	eIF4H inh 112.8, PABP FP inh 78.7 (no result: eIF4E 4G PPI)
COc1ccccc1CNc1nc(-c2cc(C)n(C)c2C)cs1	eIF4H inh inconclusive, eIF4E 4G PPI 46.9
CNC(=O)C(Sc1ccccc1)c1ccccc1 (centres undefined)	none
Cc1ccc(S(=O)(=O)NNC(=O)c2cccc(O)c2)cc1	PfM18AAP inh 29.8
Cc1ccc(/C([O-])=C(/C(=S)NCc2ccco2)[n+]2ccccc2)cc1	eIF4H inh 75.9, PABP FP inh 83.5 (no result: PABP1 MLLE inh)
COc1cccc(C(O)C2OC(=O)c3ccccc32)c1OC (centres undefined)	none (no result: eIF4H inh, PERK inhibitor, PfM18AAP inh, eIF4E 4G PPI, PABP FP inh)
S=C(Nc1ccc2c(c1)OCO2)Nc1ccc2c(c1)OCO2	eIF4H inh 112, PABP FP inh active
Nc1ccccc1NC1=CC(=O)CC(c2ccco2)C1 (centres undefined)	eIF4H inh 91.2, PABP FP inh 91.3
CC(C)c1csc(CN2CCC(N3CCC(C(=O)NCC4CCCO4)CC3)CC2)n1 (centres undefined)	none
CC(C)c1ccc(S(=O)(=O)N2CCN(CC(=O)Nc3ccc(Cl)cc3F)CC2)cc1	none (no result: eIF4H inh, PERK inhibitor, PfM18AAP inh, eIF4E 4G PPI, PABP FP inh)
Cc1ccc(S(=O)(=O)CCSc2cccc(C(=O)Nc3ccccc3C(=O)O)c2)cc1	PABP1 MLLE inh 36
CCOc1ccccc1C1CC(c2cccs2)=NN1S(C)(=O)=O (centres undefined)	none
NNC(=O)c1cc(Cl)ccc1Cl	none
Cc1cc2c(c(=O)n1Cc1ccco1)C(c1cccnc1)C(C#N)=C(N)O2 (centres undefined)	eIF4H inh 124.4, PABP FP inh 123.4
Oc1ccc(Br)cc1C=Nc1ccc2c3c(cccc13)CC2	eIF4H inh 100.1, PABP FP inh 3.5
CCOC(=O)CSCC(NC(=O)OC(C)(C)C)C(=O)OCC (centres undefined)	none
O=C1C(=Cc2ccco2)C(=O)c2ccccc21	none
COc1cccc(CN2CCNC(=O)C2CC(=O)NCc2cn3cccc(C)c3n2)c1OC (centres undefined)	none
NS(=O)(=O)c1ccc(NC(=O)CN2CCN(Cc3ccccc3)CC2)cc1	none
S=C(NCCN1CCOCC1)N/N=C/c1cccs1	none (no result: PERK inhibitor, eIF4E 4G PPI)
O=[N+]([O-])c1ccccc1S(=O)(=O)c1ccccc1[N+](=O)[O-]	none (no result: PERK inhibitor, eIF4E 4G PPI)
Clc1cccc(Cl)c1C1Nc2cccc3cccc(c23)N1	eIF4H inh 98.8, PABP FP inh 81.3 (no result: PERK inhibitor, eIF4E 4G PPI)
CCOc1ccccc1NC(=O)CCS(=O)(=O)c1ccc(Br)cc1	eIF4H inh 84.5, PABP FP inh 46.5 (no result: PERK inhibitor, eIF4E 4G PPI)
N#Cc1c(NC(=O)C2CC(c3ccccc3O)=NO2)sc2c1CCC2 (centres undefined)	PABP1 MLLE inh 40
COC(=O)CNc1ccc2c(c1)OCO2	PfM18AAP inh 31
Cc1cc(/C=N/NC(N)=S)c(O)c(/C=N/NC(N)=S)c1	eIF4H inh inconclusive, PfM18AAP inh 45, PABP FP inh inconclusive
CCOC(=O)COc1cccc2c(=O)n(CC(=O)N3CCCCC3)ccc12	eIF4H inh 103, PABP FP inh 61
CC1CC(C)(C)NC(=S)S1 (centres undefined)	PABP1 MLLE inh 41.1
CN(C)c1ccc(/C=N/N(CCC(=O)NC(C)(C)C)C2=NS(=O)(=O)c3ccccc32)cc1	none (no result: PERK inhibitor, eIF4E 4G PPI)
O=C(Nc1cc2c3c(c1)CC(=O)N3CCC2)C1CCCCC1	none (no result: eIF4H inh, PERK inhibitor, PfM18AAP inh, eIF4E 4G PPI, PABP FP inh)
COc1cccc(CNC(=O)COC(=O)CCc2cc(OC)c(OC)c(OC)c2)c1	none (no result: eIF4H inh, PERK inhibitor, PfM18AAP inh, eIF4E 4G PPI, PABP FP inh)
COC(=O)c1ccccc1Nc1ccnc(Cl)n1	none (no result: eIF4H inh, PERK inhibitor, PfM18AAP inh, eIF4E 4G PPI, PABP FP inh)
O=C(O)COc1ccccc1/C=N/NC(=O)c1cccc(S(=O)(=O)N2CCOCC2)c1	eIF4H inh 2.2
CCCc1cc(C(=O)Nc2sc(C)c(C)c2C(=O)OCC)no1	PfM18AAP inh 34.8
O=C(CCCN1C(=O)/C(=C/c2ccco2)SC1=S)Nc1cccc(C(=O)O)c1	eIF4H inh 94, PABP FP inh 96
CSc1nc(N(C)CCO)c2sc3nc(-c4ccco4)c4c(c3c2n1)CCC4	eIF4H inh 79.0, PABP FP inh 66.8
CCn1c(=S)sc2c(=O)n(CC(=O)Nc3cccc(OC)c3)c(C)nc21	none (no result: PERK inhibitor, eIF4E 4G PPI)
CCNc1ccc(Br)cc(C(=O)/C=C/c2ccc(Cl)cc2)c1=O	none
